In PubChem BioAssay (NCATS):
Records with an inconclusive call do not appear. A number with no mark means an inactive call. Calls follow the shape of the dose curve; as a rule, active = well fitted curve in the direction sought with a large enough effect; inconclusive = small, poorly fitted or top-dose-only effect, or another doubt; inactive = no such curve, though single readings can be large; an effect the other way counts as inactive or inconclusive. Where a SMILES comes first, the peptide text is derived from it. Bridges are numbered along the chain shown (N, C = ends). [ ]: non-standard residue; d: D form. The star is where a group is joined. ξ: configuration not given here. d(aThr) = C[C@@H](O)[C@@H](N)C(=O)O; ξThr(3R) = C[C@@H](O)C(N)C(=O)O; X3 = CC[C@@H](C)CCCCC(=O)*; dDab = NCC[C@@H](N)C(=O)O

experiment: qHTS assay to identify small molecule inhibitors of chordoma cells - UCH-1 (AID 1259355); settings: UCH-1 chordoma viability, CellTiter-Glo, 48 h, combination, with auranofin plus four topoisomerase inhibitors; series mostly up to 46.1 µM; activity, negative = inhibition: at the top concentration; also: nearly all actives have a fitted effect of over 55% in size
Procedure, shortened: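 800 cells/well, overnight attach; compounds pinned at 15 concs, then auranofin/camptothecin/doxorubicin/rubitecan/topotecan combo added; 48hr 37 C, 5% CO2; CellTiter-Glo, 30min RT, luminescence.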
% is scaled to controls: 0 for no effect and ±100 for the full control effect.

SMILES | activity, negative = inhibition
O=C(NNCNNC(=O)c1ccncc1)c1ccncc1 | -0.934%
CCCC(CCC)C(=O)OC1C[C@H]2CC[C@@H](C1)[N+]2(C)C (stereo partly specified) | -0.382%
O=C1[O][Bi][O]c2ccccc21 | -4.22%
NC(N)=O | 23.6%
CC[C@H]1OC(=O)[C@H](C)[C@@H](O[C@H]2C[C@@](C)(OC)[C@@H](O)[C@H](C)O2)[C@H](C)[C@@H](O[C@@H]2O[C@H](C)C[C@H](N(C)C)[C@H]2O)[C@](C)(O)C[C@@H](C)CN(C)[C@H](C)[C@@H](O)[C@]1(C)O | 1.62%
CCC(=O)c1ccc2c(c1)N(CCCN1CCN(CCO)CC1)c1ccccc1S2 | -37.2%
Cc1ccc(S(=O)(=O)NC(=O)N[C@@H](C)Cc2ccccc2)cc1 | -7.08%
C[Se]CC[C@H](N)C(=O)O | -4.1%
COc1ccc([C@@H]2CC(=O)c3c(O)cc(O[C@@H]4O[C@H](CO[C@@H]5O[C@@H](C)[C@H](O)[C@@H](O)[C@H]5O)[C@@H](O)[C@H](O)[C@H]4O)cc3O2)cc1O | 4.95% [at 20.6 µM]
Cc1c(O)c(=O)ccn1C | -11.9%
CC(=O)OCC1=C(C(=O)O)N2C(=O)[C@@H](NC(=O)Cc3ccccc3)[C@H]2SC1 | -2.49%
CCN(CC)CCOC[C@H]1O[C@@H](O)[C@H](OCCN(CC)CC)[C@@H](O)[C@@H]1O | 2.14%
Oc1ccc(/C=C/c2cc(O)cc(O)c2)cc1 | -34.6% [at 20.6 µM]
CC1(C)[C@H]2CC[C@]1(C)[C@H](O)C2 | -5.68%
CC1CC(OC(=O)C(O)c2ccccc2)CC(C)(C)C1 (stereo unspecified) | 1.82%
NC(=O)[C@H]1O[C@@H](O)[C@H](O)[C@@H](O)[C@@H]1O | -5.04%
c1ccc2c(c1)OCC(CN1CCCCC1)O2 (stereo unspecified) | -23%
CC[C@@H](C)CCCCC(=O)N[C@H](CCN)C(=O)N[C@@H](C(=O)N[C@H](CCN)C(=O)N[C@@H]1CCNC(=O)C([C@@H](C)O)NC(=O)[C@@H](CCN)NC(=O)[C@@H](CCN)NC(=O)[C@@H](CC(C)C)NC(=O)[C@@H](Cc2ccccc2)NC(=O)[C@@H](CCN)NC1=O)[C@@H](C)O (stereo partly drawn) (X3-[dDab][d(aThr)][dDab][dDab][dDab][dF][dL][dDab][dDab][ξThr(3R)]; lactam 4-C) | -11%
CCCCCCCCCCCCCCCCCCCCCC(=O)Nc1ccn([C@@H]2O[C@H](CO)[C@@H](O)[C@@H]2O)c(=O)n1 | -6.29%

SMILES | activity, negative = inhibition
O=C1c2c(O)cccc2[C@H]([C@@H]2O[C@H](CO)[C@@H](O)[C@H](O)[C@H]2O)c2cc(CO)cc(O)c21 | -14.7%
Cc1c(C)c2c(c(C)c1OC(=O)CCC(=O)O)CC[C@@](C)(CCC[C@H](C)CCC[C@H](C)CCCC(C)C)O2 | -6.05%
O=C1N=C2SCCN2C(=O)C1Cc1ccc(Cl)cc1 (stereo unspecified) | -8.79%
CCCCC | -10.1%
CCCCCCCCCCCCCCCCCC(=O)OCC(C)O (stereo unspecified) | -23.6%
Cc1ncc(C[n+]2csc(CCOP(=O)(O)OP(=O)(O)O)c2C)c(N)n1 | 0.917%
NCCO/C=C/[C@H](N)C(=O)O | -18%
CCCCCCCCCCCCCCCC(=O)OC[C@H](COP(=O)([O-])OCC[N+](C)(C)C)OC(=O)CCCCCCCCCCCCCCC | -8.35%
O=C(O)CCC/C=C\C[C@@H]1[C@@H](/C=C/[C@@H](O)COc2cccc(C(F)(F)F)c2)[C@H](O)C[C@@H]1O | -16.3%
O=C(O)/C=C/c1ccccc1 | -14.8%
CC1(C)[C@@H]2CC[C@@]1(C)[C@H](OC(=O)CSC#N)C2 | -8.27%
CCCCCCCCCCCC(=O)OCC(O)CO (stereo unspecified) | -14%
O=C(O)c1cc(N=Nc2ccc(O)c(C(=O)O)c2)ccc1O | 0.556%
NC[C@@H]1CC[C@@H](N)[C@@H](O[C@H]2[C@H](O)[C@@H](O[C@H]3O[C@H](CO)[C@@H](O)[C@H](N)[C@H]3O)[C@H](N)C[C@@H]2N)O1 | -8.18%
CN1CCc2c(c3ccccc3n2Cc2ccccc2)C1 | 9.64% [at 20.6 µM]
CC(=O)N[C@@H]([C@@H](O)[C@H](O)[C@H](O)CO)[C@@H](O)CC(=O)C(=O)O | -0.517%
CC12CCC(C1)C(C)(C)C2=O (stereo unspecified) | -20.8%
CCOC(=O)[C@H](CS)NCCN[C@@H](CS)C(=O)OCC | -8.65%
CCOC(=S)SSC(=S)OCC | -9.67%

experiment: qHTS assay to identify small molecule inhibitors of chordoma cells - UCH-2 (AID 1259356); settings: UCH-2 chordoma viability, CellTiter-Glo ATP luminescence, 48 h; series mostly up to 46.1 µM; activity change, negative = inhibition: at the top concentration

SMILES | activity change, negative = inhibition
O=C(NNCNNC(=O)c1ccncc1)c1ccncc1 | -17.3%
CCCC(CCC)C(=O)OC1C[C@H]2CC[C@@H](C1)[N+]2(C)C (stereo partly specified) | 1.61%
O=C1[O][Bi][O]c2ccccc21 | 5.22%
NC(N)=O | 4.09%
CC[C@H]1OC(=O)[C@H](C)[C@@H](O[C@H]2C[C@@](C)(OC)[C@@H](O)[C@H](C)O2)[C@H](C)[C@@H](O[C@@H]2O[C@H](C)C[C@H](N(C)C)[C@H]2O)[C@](C)(O)C[C@@H](C)CN(C)[C@H](C)[C@@H](O)[C@]1(C)O | 2.15%
CCC(=O)c1ccc2c(c1)N(CCCN1CCN(CCO)CC1)c1ccccc1S2 | -28.4%
Cc1ccc(S(=O)(=O)NC(=O)N[C@@H](C)Cc2ccccc2)cc1 | -11.4%
C[Se]CC[C@H](N)C(=O)O | -4.94%
COc1ccc([C@@H]2CC(=O)c3c(O)cc(O[C@@H]4O[C@H](CO[C@@H]5O[C@@H](C)[C@H](O)[C@@H](O)[C@H]5O)[C@@H](O)[C@H](O)[C@H]4O)cc3O2)cc1O | 7.62% [at 20.6 µM]
Cc1c(O)c(=O)ccn1C | 17.2%
CC(=O)OCC1=C(C(=O)O)N2C(=O)[C@@H](NC(=O)Cc3ccccc3)[C@H]2SC1 | 3.35%
CCN(CC)CCOC[C@H]1O[C@@H](O)[C@H](OCCN(CC)CC)[C@@H](O)[C@@H]1O | -1.42%
Oc1ccc(/C=C/c2cc(O)cc(O)c2)cc1 | -21.1% [at 20.6 µM]
CC1(C)[C@H]2CC[C@]1(C)[C@H](O)C2 | -2.18%
CC1CC(OC(=O)C(O)c2ccccc2)CC(C)(C)C1 (stereo unspecified) | 6.07%
NC(=O)[C@H]1O[C@@H](O)[C@H](O)[C@@H](O)[C@@H]1O | 13.4%
c1ccc2c(c1)OCC(CN1CCCCC1)O2 (stereo unspecified) | 12%
CC[C@@H](C)CCCCC(=O)N[C@H](CCN)C(=O)N[C@@H](C(=O)N[C@H](CCN)C(=O)N[C@@H]1CCNC(=O)C([C@@H](C)O)NC(=O)[C@@H](CCN)NC(=O)[C@@H](CCN)NC(=O)[C@@H](CC(C)C)NC(=O)[C@@H](Cc2ccccc2)NC(=O)[C@@H](CCN)NC1=O)[C@@H](C)O (stereo partly drawn) (X3-[dDab][d(aThr)][dDab][dDab][dDab][dF][dL][dDab][dDab][ξThr(3R)]; lactam 4-C) | 0.526%
CCCCCCCCCCCCCCCCCCCCCC(=O)Nc1ccn([C@@H]2O[C@H](CO)[C@@H](O)[C@@H]2O)c(=O)n1 | -6.04%

SMILES | activity change, negative = inhibition
O=C1c2c(O)cccc2[C@H]([C@@H]2O[C@H](CO)[C@@H](O)[C@H](O)[C@H]2O)c2cc(CO)cc(O)c21 | -0.681%
Cc1c(C)c2c(c(C)c1OC(=O)CCC(=O)O)CC[C@@](C)(CCC[C@H](C)CCC[C@H](C)CCCC(C)C)O2 | -2.61%
O=C1N=C2SCCN2C(=O)C1Cc1ccc(Cl)cc1 (stereo unspecified) | 4.51%
CCCCC | 2.99%
CCCCCCCCCCCCCCCCCC(=O)OCC(C)O (stereo unspecified) | 1.51%
Cc1ncc(C[n+]2csc(CCOP(=O)(O)OP(=O)(O)O)c2C)c(N)n1 | 3.38%
NCCO/C=C/[C@H](N)C(=O)O | 4.19%
CCCCCCCCCCCCCCCC(=O)OC[C@H](COP(=O)([O-])OCC[N+](C)(C)C)OC(=O)CCCCCCCCCCCCCCC | 9.51%
O=C(O)CCC/C=C\C[C@@H]1[C@@H](/C=C/[C@@H](O)COc2cccc(C(F)(F)F)c2)[C@H](O)C[C@@H]1O | 7.45%
O=C(O)/C=C/c1ccccc1 | -1.11%
CC1(C)[C@@H]2CC[C@@]1(C)[C@H](OC(=O)CSC#N)C2 | 5.23%
CCCCCCCCCCCC(=O)OCC(O)CO (stereo unspecified) | -2.8%
O=C(O)c1cc(N=Nc2ccc(O)c(C(=O)O)c2)ccc1O | 3.04%
NC[C@@H]1CC[C@@H](N)[C@@H](O[C@H]2[C@H](O)[C@@H](O[C@H]3O[C@H](CO)[C@@H](O)[C@H](N)[C@H]3O)[C@H](N)C[C@@H]2N)O1 | 4.05%
CN1CCc2c(c3ccccc3n2Cc2ccccc2)C1 | 13.4% [at 20.6 µM]
CC(=O)N[C@@H]([C@@H](O)[C@H](O)[C@H](O)CO)[C@@H](O)CC(=O)C(=O)O | 12.2%
CC12CCC(C1)C(C)(C)C2=O (stereo unspecified) | 2.03%
CCOC(=O)[C@H](CS)NCCN[C@@H](CS)C(=O)OCC | 2.65%
CCOC(=S)SSC(=S)OCC | 1.3%
